G9a block: blocks human histone lysine methyltransferase G9a; 8.8% of 350,000 active; G9a H3K9 monomethylation, AlphaScreen, 2 h; Q96KQ7; Potency, µM (highest dose often 102 µM), hits mostly inhibitors; AID 504332; note: nearly all actives have a fitted effect of over 75% in size
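Enzyme 20 nM + cpd, 15 min RT; add b-H3K9 pep 500 nM / SAM 20 uM; 2 h RT; anti-H3K9me1 Ab 0.5 ug/mL + SA donor / anti-rabbit acceptor beads 20 ug/mL each, 10 min; AlphaScreen read.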
Six1-Eya2 inh: inhibitors of human Six1/Eya2 interaction; Q15475+O00167; activity change, % (test concentration not listed); 0.56% of 360,000 active; AID 651725; AlphaScreen GST-Six1/His-Eya2 binding, biochemical; active compounds read low; in the data active = activity change below about -65%; inconclusive = mostly about -30% to -63%
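Six1/Eya2 binding was read as AlphaScreen signal after compounds were pinned into GST-Six1 plus His-tagged Eya2 (5X stock 250/500 nM) in pH 8.0 Tris/NaCl/TCEP buffer, beads added, then incubated 1 h, 37 C, dark.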
BAZ2B block: blocks human BAZ2B; Q9UIF8; 4.4% of 360,000 active; Potency, µM (top dose mostly 114 µM), hits mostly inhibitors; AlphaScreen BAZ2B-H3K14Ac peptide displacement; note: nearly all actives have a fitted effect of over 60% in size
Target sequence (Q9UIF8 whole entry, looked up): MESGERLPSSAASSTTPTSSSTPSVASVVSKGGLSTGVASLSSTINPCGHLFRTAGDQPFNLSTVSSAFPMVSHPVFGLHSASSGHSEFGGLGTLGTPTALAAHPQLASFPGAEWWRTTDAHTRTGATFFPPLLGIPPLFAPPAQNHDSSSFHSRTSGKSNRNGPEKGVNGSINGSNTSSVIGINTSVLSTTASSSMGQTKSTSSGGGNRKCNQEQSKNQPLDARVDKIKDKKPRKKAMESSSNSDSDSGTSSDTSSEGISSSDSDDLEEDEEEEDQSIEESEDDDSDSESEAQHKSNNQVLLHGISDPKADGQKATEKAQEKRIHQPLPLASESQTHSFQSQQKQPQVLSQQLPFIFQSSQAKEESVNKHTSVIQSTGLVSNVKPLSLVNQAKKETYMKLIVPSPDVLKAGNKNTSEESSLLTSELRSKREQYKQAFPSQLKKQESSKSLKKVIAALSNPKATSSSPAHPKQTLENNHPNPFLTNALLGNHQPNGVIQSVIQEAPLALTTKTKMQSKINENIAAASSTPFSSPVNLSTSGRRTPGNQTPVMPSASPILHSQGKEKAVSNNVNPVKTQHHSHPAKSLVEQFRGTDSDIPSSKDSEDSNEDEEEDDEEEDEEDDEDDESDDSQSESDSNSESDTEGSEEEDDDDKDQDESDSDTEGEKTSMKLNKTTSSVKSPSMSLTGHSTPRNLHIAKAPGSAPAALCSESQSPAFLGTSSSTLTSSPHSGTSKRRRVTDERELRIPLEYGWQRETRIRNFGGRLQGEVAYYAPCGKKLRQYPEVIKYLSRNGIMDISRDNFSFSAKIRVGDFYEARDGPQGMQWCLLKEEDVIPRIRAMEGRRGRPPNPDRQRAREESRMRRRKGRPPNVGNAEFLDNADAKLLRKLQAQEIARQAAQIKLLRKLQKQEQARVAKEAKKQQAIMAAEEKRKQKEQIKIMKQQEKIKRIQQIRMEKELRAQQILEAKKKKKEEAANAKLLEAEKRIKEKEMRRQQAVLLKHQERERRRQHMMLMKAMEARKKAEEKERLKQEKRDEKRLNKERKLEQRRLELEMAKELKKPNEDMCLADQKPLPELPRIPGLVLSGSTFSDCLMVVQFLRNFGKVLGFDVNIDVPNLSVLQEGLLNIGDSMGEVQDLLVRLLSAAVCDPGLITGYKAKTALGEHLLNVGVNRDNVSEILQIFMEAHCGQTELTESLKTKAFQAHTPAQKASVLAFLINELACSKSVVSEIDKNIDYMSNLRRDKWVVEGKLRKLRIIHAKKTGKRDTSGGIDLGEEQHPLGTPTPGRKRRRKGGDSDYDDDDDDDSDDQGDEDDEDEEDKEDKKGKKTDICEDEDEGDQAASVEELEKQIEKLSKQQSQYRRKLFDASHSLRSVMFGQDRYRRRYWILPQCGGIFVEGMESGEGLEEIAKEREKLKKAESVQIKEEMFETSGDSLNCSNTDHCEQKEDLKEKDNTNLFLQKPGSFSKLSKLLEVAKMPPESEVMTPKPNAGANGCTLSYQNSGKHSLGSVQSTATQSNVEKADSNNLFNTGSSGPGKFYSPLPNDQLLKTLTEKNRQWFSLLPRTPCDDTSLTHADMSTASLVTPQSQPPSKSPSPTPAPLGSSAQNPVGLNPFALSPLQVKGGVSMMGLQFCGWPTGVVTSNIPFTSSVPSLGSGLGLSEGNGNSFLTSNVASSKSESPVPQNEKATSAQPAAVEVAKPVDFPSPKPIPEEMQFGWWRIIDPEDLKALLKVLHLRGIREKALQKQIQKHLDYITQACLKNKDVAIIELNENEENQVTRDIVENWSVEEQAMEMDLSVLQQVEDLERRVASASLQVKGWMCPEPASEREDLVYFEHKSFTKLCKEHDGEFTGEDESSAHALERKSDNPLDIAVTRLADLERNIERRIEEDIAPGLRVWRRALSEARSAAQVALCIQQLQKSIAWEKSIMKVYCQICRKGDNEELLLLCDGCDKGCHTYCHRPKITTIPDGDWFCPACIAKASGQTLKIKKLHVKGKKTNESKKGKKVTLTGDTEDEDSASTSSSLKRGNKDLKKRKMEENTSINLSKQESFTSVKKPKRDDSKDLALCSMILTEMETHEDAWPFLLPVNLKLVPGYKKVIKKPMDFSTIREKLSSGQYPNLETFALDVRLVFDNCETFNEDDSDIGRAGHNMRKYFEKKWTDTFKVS
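Inhibition is scored as reduced AlphaScreen emission. The BAZ2B/b-H3(5-23)K14Ac complex (50 nM each) in PBS pH 7.4, 0.01% Tween-20 meets compound (up to 110 uM) for 30 min at RT before bead addition.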
HP1b binding inh: inhibitors of HP1-beta chromodomain binding to methylated histone tails; AlphaScreen HP1-beta / biotin-H3K9me3 peptide binding; Potency, µM (titrated, usually from 114 µM), actives largely listed as inhibitors; 0.56% of 390,000 active; AID 540317; note: nearly all actives have a fitted effect of over 70% in size
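Compound inhibition of the preformed complex between 50 nM HP1-beta and 50 nM biotinylated H3K9me3 peptide was read by AlphaScreen. Buffer was PBS pH 7.4 with 0.01% Tween-20. Incubations ran 30 min at room temperature, with 10 ug/mL donor/acceptor beads.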
JMJD2A Tudor: JMJD2A Tudor domain (human) inhibition | O75164 | AlphaScreen JMJD2A-Tudor / H3K4me3 peptide binding | Potency, µM (highest dose often 114 µM), actives largely listed as inhibitors | 4.4% of 390,000 active | AID 504339; note: nearly all actives have a fitted effect of over 50% in size
CtBP-E1A blk: CtBP/E1A binding inhibition | AlphaScreen GST-E1A/His-CtBP binding, 1536-well; active compounds read low | activity change, % (concentration not given with the values) | 0.49% of 340,000 active | AID 651724; in the data active = activity change below about -65%; inconclusive = mostly about -30% to -63%
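AlphaScreen with 125 nM GST-E1A and 125 nM His-CtBP (5X stocks) in Tris pH 8.0, 300 mM NaCl, BSA, Tween 20, TCEP. Compounds preincubated 2 h at 37 deg C, then glutathione donor/nickel acceptor beads added for 1 h at 37 deg C in dark.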
A number is an active result; i = inactive; ? = inconclusive; nt = not tested or not shown; ! = not confirmed by another sample; [ ] = remark or other dose. The list is not random: actives were taken first. Their share in the collection is about 10%. Unless noted, calls come from the whole dose curve; as a rule, active = well fitted inhibition curve with a large enough effect; inconclusive = small, poorly fitted or top-dose-only effect; inactive = no such curve, though single readings can be large or run the other way.

SMILES | G9a block | Six1-Eya2 inh | BAZ2B block | HP1b binding inh | JMJD2A Tudor | CtBP-E1A blk
C#CCOCCOCCOCCNc1nc(N2CCN(C(=O)[C@H](Cc3cc4ccccc4[nH]3)n3cc([C@@H](N)C(C)CC)nn3)CC2)nc(N2CCN(C(=O)[C@H](Cc3cc4ccccc4[nH]3)n3cc([C@@H](N)Cc4ccc(O)cc4)nn3)CC2)n1 (stereo partly drawn) | i[12.7 µM] | nt | 11µM | nt | nt | nt
O=C(O)c1ccc(Br)cn1 | 22µM | ? | 22µM | i | 5.6µM | i
CC1CN(CCCCOc2ccc3ccccc3c2)CC(C)O1 (stereo not drawn) | 2µM | i | ? | ? | 1.41µM | i
O=S(=O)(c1ccc2ccccc2c1)N1CCN(c2nc(-c3ccccc3)nc3ccccc23)CC1 | nt | nt | nt | i | i | nt
CCCOc1ccc(/C(O)=C2\C(=O)C(=O)N(c3ccccn3)C2c2ccccc2F)cc1C (stereo not drawn) | 79.4µM | i | i | i | ? | i
Oc1ccccc1N=N/C(=N/Nc1ccccc1O)c1ccccc1 | i[2.33 µM] | i | ? | i | i | i
Cc1ccc(NCc2ccccc2O)cc1C | ? | i | ? | ? | 50.1µM | i
CC(=O)c1ccc(NC(=S)NC(=O)/C=C/c2ccco2)cc1 | 45µM | i | ? | i | ? | nt
COc1cc(OC)c(OC)cc1CN1CCN(Cc2cccn2C)CC1 | 3.5µM | i | 40µM | 25µM | 3.5µM | i
Cc1ccc2c(c1)c(C)cc(=O)n2CCC(=O)O | ? | i | 50.1µM | i | 89.1µM | i
Nc1nn(-c2ccccc2)c(N)c1N=Nc1cccc(F)c1 | 20µM | i | 35µM | ? | 35µM | i
Nc1cccc2c(O)cccc12 | nt | i | nt | i | i | i
COc1ccc(Cl)cc1C(=O)NNC(=O)c1ccc(F)c(S(=O)(=O)N2CCOCC2)c1 | nt | i | nt | i | i | i
Cc1onc(-c2ccccc2Cl)c1C(=O)O/N=C(\N)c1ccc([N+](=O)[O-])o1 | 35µM | i | ? | i | ? | nt
CC1(C)Cc2c(C#N)c(N3CCN(C(=O)c4ccccc4Cl)CC3)nc(-c3ccco3)c2CS1 | nt | i | 39.8µM | i | ? | i
Cc1cccc(C)c1N1CCN(C(=O)Nc2ccc3c(c2)OCCO3)CC1 | i | i | ? | i | 50µM | i
COc1cccc(NC(=O)Cn2cnc3c(nc4n3CCCCC4)c2=O)c1 | i | nt | i | i | i | nt
CCn1c2ccc(C)cc2c2n[nH]c(=S)nc21 | 7.1µM | -75 | i | i | i | -88
COc1ccc(CN2C(=O)C(CC(=O)NCc3cccc4ccccc34)CC(C(=O)N(C(C)C)C(C)C)=C2C)cc1 (stereo not drawn) | nt | i | nt | nt | nt | i
CCN(CC)c1ccc(N=Cc2ccccc2[N+](=O)[O-])cc1 | 8.91µM | -79.9 | 3.16µM | 8.91µM | 8.91µM | i
CN(Cc1ccccc1)c1nc(-c2cccc([N+](=O)[O-])c2)nc2ccccc12 | i | i | i | i | 32µM | i
Cn1cccc1/C=N/NC(=O)c1ccncc1 | i | i | i | i | i | i
Nc1nc(SCC(=O)Nc2ccc(F)cc2)[nH]c(=O)c1NC(=O)c1ccc(F)c(F)c1 | 79µM | i | i | i | i | i
O=C(c1ccc(C(=O)N2CCOCC2)nc1)N1CCOCC1 | ? | i | i | i | 40µM | i
COc1cc(/C=C(\C#N)C(=O)c2ccc(O)c(O)c2)cc(I)c1O | 2.2µM | ? | 40µM | 8.9µM | 8.9µM | i
SMILES | G9a block | Six1-Eya2 inh | BAZ2B block | HP1b binding inh | JMJD2A Tudor | CtBP-E1A blk
Cc1cccc(C)c1-n1nnnc1C1(C)CCC(=O)N1CC(F)(F)F (stereo not drawn) | nt | i | nt | nt | nt | i
C=CCn1c(CNc2ccc(C)cc2)nnc1SCC(=O)N/N=C/c1ccc(O)cc1O | i | -86 | ? | i | i | -82
CC(=O)Nc1ccc(NC(=O)C(C)OC(=O)c2ccc(C)s2)cc1 (stereo not drawn) | i | i | ? | i | i | i
Cc1cccc(S(=O)(=O)c2c(N)n(/N=C/c3ccccc3)c3nc4ccccc4nc23)c1 | i | i | i | i | i | i
N#Cc1c(-c2ccccc2)nc(SCc2cccc(Cl)c2)[nH]c1=O | i | i | i | i | i | i
CCC(=O)N1CCN(c2ccc(NC(=O)COc3ccc(C)cc3C)cc2)CC1 | ? | i | ? | i | i | i
Nc1nc(Nc2ccccc2)sc1C(=O)c1ccccc1 | 45µM | ? | 40µM | ? | ? | i
O=C(Cc1ccccc1F)Nc1cccc2cccnc12 | i | i | i | i | i | i
COc1cc(OC)c(OC)cc1CN1CCN(c2ccccc2OC)CC1 | ? | i | ? | ? | 3.2µM | i
CC1CCCCC12NC(=O)N(CC(=O)Nc1ccc(N3CCCCC3)cc1)C2=O (stereo not drawn) | 16µM | i | i | i | i | i
O=C(NCc1cccs1)C1CCN(S(=O)(=O)c2ccccc2F)CC1 | 79µM | i | i | i | i | i
Cc1cccc(N2CCN(C(=O)c3cccc(-n4c(C)nc5cccnc54)c3)CC2)c1C | i | nt | i | i | i | nt
CC(C)CC1C(=O)N(Cc2cn(CC3CCCCC3)nn2)CCS(=O)(=O)N1Cc1ccc(-c2cccc(C#N)c2)cc1 (stereo not drawn) | nt | i | nt | i | i | i
COc1ccc(NC(=O)CSc2nnc(Cc3cccs3)n2-c2ccc(C)cc2)cc1 | 35.5µM | i | i | i | ? | i
CCc1ccc(NC(=S)Nc2ccc(S(=O)(=O)Nc3ncccn3)cc2)cc1 | i | i | i | i | i | i
CSc1ccc(C2CC(=O)Oc3c2c(=O)n(C)c2ccccc32)cc1 (stereo not drawn) | i | nt | i | i | i | nt
O=C(O)c1cccc(Nc2ncnc3ccccc23)c1 | i[12.7 µM] | i | ? | i | 79µM | i
C[n+]1c(-c2ccccc2)cc2c(=Cc3ccc([N+](=O)[O-])cc3)c3ccccc3n21 | nt | ? | nt | ? | 45µM | i
OC(COc1ccc(F)cc1)CN1CCN(CC(O)COc2ccc(F)cc2)CC1 (stereo not drawn) | i | i | i | i | i | i
Cc1nnc(SCc2ccc([N+](=O)[O-])cc2)o1 | i | i | ? | i | 12.6µM | i
O=C1S/C(=C\c2ccc(O)c([N+](=O)[O-])c2)C(=O)N1c1ccccc1Cl | nt | ? | 35µM | ? | 50µM | i
O=C(O)CCCN1C(=O)C(=O)/C(=C(/O)c2ccccc2)C1/C=C/c1ccccc1 (stereo not drawn) | i[0.501 µM] | i | ? | i | 45µM | i
COc1cc(C(=O)Nc2cc(-c3ccccc3)[nH]n2)cc(OC)c1OC | i | i | ? | i | i | i
O=C(O)C1CC=CCC1C(=O)NNc1ccccc1 (stereo not drawn) | 14µM | i | i | i | i | i
CCOC(=O)C1=C(CC)OC(N)=C(C#N)C1c1ccsc1 (stereo not drawn) | 56.2µM | i | ? | i | i | i
COc1ccccc1N(CC(=O)N/N=C/c1c(O)ccc2ccccc12)S(C)(=O)=O | i | -71 | i | i | i | ?
Brc1ccc(-c2csc(NC3=NCCCCC3)n2)cc1 | i | i | i | i | i | i
Cc1ccccc1NS(=O)(=O)c1ccc2[nH]cc(C(=O)NC(C)c3ccccc3)c(=O)c2c1 (stereo not drawn) | i | nt | ? | i | ? | nt

Bioassay records: PubChem BioAssay, National Center for Advancing Translational Sciences (NCATS)
